# Sampled rows, rich in hits. Any-hit rate of the full collection: about 12%.
# LASV entry inh: inhibitors of Lassa virus binding or cell entry | Lassa virus pseudotype entry inhibition, cell reporter | Potency, µM (doses to about 37.9 µM), most hits filed as inhibitors | hit rate 1.2% among 300,000; calls by dose curve; tested in HEK293 cells; note: nearly all actives have a fitted effect of over 50% in size
# MARV entry inh: Marburg virus entry inhibition; Marburg virus pseudotyped entry inhibition, cell reporter; Potency, µM (doses to about 37.8 µM), hits mostly inhibitors; hit rate 1.8% among 300,000; AID 540276; calls by dose curve; tested in HEK293 cells
# Cycloheximide cs: affects cycloheximide protein synthesis inhibition readout, counter-screen; cell reporter, cycloheximide protein synthesis inhibition counterscreen; max response, %; hit rate 12% among 300,000; in the data active = max response mostly above about 13%, no sharp cut-off; inactive = mostly below about 14%; note: read at 38.3 µM for the half of the compounds with a filed dose
# Shiga toxin inh: inhibitors of Shiga toxin in Vero cells; inhibition, % at 38.7 µM; AID 2315; Vero cells, Shiga toxin protein synthesis inhibition reporter; hit rate 9.2% among 290,000; in the data active = inhibition mostly above about 28%, no sharp cut-off; inactive = mostly below about 43%
# A number is an active result; i = inactive; ? = inconclusive; nt = no result shown; + = active, no number.
SMILES,LASV entry inh,MARV entry inh,Cycloheximide cs,Shiga toxin inh
O=S(=O)(c1cccc2nsnc12)N1CCNCC1,?,i,i,i
COC(=O)c1ccc(N2CCN(CC(=O)c3ccc(-c4ccccc4)cc3)CC2)c([N+](=O)[O-])c1,i,i,85,60
O=S(=O)(c1ccc(Br)cc1)c1cnc2ccccc2n1,?,?,i,i
CCCOc1ccc(/C=N/NC(=O)c2ccc(Cn3cc([N+](=O)[O-])cn3)o2)cc1,i,i,i,i
C(/CCc1ccccc1)=N\Nc1nc2ccccc2[nH]1,nt,nt,27,47
O=C(O)CSc1nc2sc3c(c2c(=O)n1Cc1ccccc1)CCCCC3,i,?,26.4,39.9
c1ccc(CSc2nnc(-c3c[nH]c4ccccc34)o2)cc1,i,i,48.2,169.1
COc1ccccc1OCCNC(=O)c1cccc(S(=O)(=O)N2CC(C)OC(C)C2)c1 (stereo not drawn),i,i,i,i
COc1ccccc1CNC(=O)[C@@H]1CCCN1S(=O)(=O)c1ccccc1F,i,i,i,i
COc1ccc(-c2nn(-c3ccccc3)cc2/C=C/C(=O)O)cc1[N+](=O)[O-],nt,nt,13.2,i
Oc1oc(-c2ccccc2)nc1C=Nc1cccc2ccccc12,?,i,20,i
Cc1onc(-c2ccccc2Cl)c1C(=O)OCC(=O)c1ccc2c(c1)OCCO2,?,?,59,121
O=S(=O)(NCc1cc(-c2ccc(Cl)cc2)no1)c1ccccc1,i,i,i,i
Cc1nn(-c2ccccc2)c(Cl)c1/C=N/NC(=O)c1cccnc1,?,i,32.5,i
O=C(N/N=C/c1ccccc1O)NC12CC3CC(CC(C3)C1)C2,?,?,46.2,139.0
CC1(C)C2CCC1(C)C(SC(=N)N)C2 (stereo not drawn),i,?,nt,nt
CCCCCCCOc1ccc(-c2ccc(C#N)cn2)cc1,i,i,i,i
CCOC(=O)CNC(=O)Nc1cc(C(C)(C)C)nn1-c1ccccc1,i,i,37,i
CN(C)c1ccc(/C=N/NC(=O)c2ccn(C)n2)cc1,?,i,33,34
Clc1ccc(CN2CCC(c3ccccc3)CC2)cc1,nt,nt,i,i
C[C@@H]1CC[C@H]2C(=O)N(Cc3ccc(Cl)cc3)C[C@H](O)CN2[C@@H]1c1ccc(Br)cc1,nt,i,nt,nt
CCCCN(CC)CCCNC(=O)C1CCCN(c2ncnc3c2nc2n3CCCCC2)C1 (stereo not drawn),i,nt,nt,nt
COc1ccc(-c2oc3cc(OC(C)=O)cc(OC(C)=O)c3c(=O)c2OC)cc1,?,i,nt,nt
CCOc1ccc2nc(N3CCC(C(=O)N4CCN(C(=O)c5ccco5)CC4)CC3)sc2c1,i,?,i,i
Nc1ncccc1OCc1ccc(Br)cc1,i,i,71.5,77.0
SMILES,LASV entry inh,MARV entry inh,Cycloheximide cs,Shiga toxin inh
COc1ccc(NC(=O)C(=O)NCCCO)cc1Cl,i,i,24,62
COc1cccc(-c2nc(NC(C)C)c3ccccc3n2)c1O,i,i,i,i
COc1ccccc1CN1COc2ccc3c(C)cc(=O)oc3c2C1,i,nt,nt,nt
c1ccc(C(Cc2nc(-c3ccccn3)no2)c2ccccc2)cc1,i,?,55.8,94.3
Cc1cc(C)n2nc(/C(C#N)=C/c3ccccn3)c(C#N)c2n1,10µM,?,25,i
O=C(CSc1cccs1)NCCc1ccccc1,i,i,42,+
O=c1[nH]c2ccccc2nc1CCc1ccccc1,i,i,24,71
S=C(Nc1ccccc1)Nc1cccc(Br)c1,nt,nt,i,i
Oc1ccc(/C=N/NC(=S)NCCN2CCOCC2)c(O)c1,?,i,i,i
CCN(CC)C(=O)c1sc2c(c1C)c(=O)n(-c1ccc(Cl)c(Cl)c1)c(=O)n2Cc1ccccc1C#N,i,nt,nt,nt
CC(=O)c1c(C)[nH]c(C(=O)Nc2ccc(F)cc2F)c1C,i,i,44.4,64.6
O=c1c2c3c(sc2ncn1-n1cccc1)CCCCC3,i,i,36.0,56.2
CCOC(=O)c1cccc(NC(=O)c2sc3nc[nH]c(=O)c3c2C)c1,i,nt,nt,nt
CCC(=O)N(C)CCc1cc2c(c(OC)c1/C=N/Nc1ccc(C(=O)O)cc1)OCO2,i,?,35,i
O=[N+]([O-])c1ccc(Cl)c(NC(=S)N2CCCC2)c1,i,i,33,50
Cc1[nH]nc(SCC(=O)NCc2ccc(Cl)cc2)c1[N+](=O)[O-],i,?,i,i
CSc1nc2[nH]c(=O)n(O)c(=O)c2n1Cc1ccccc1,i,i,nt,nt
CN1CCCC(OC(=O)c2ccc(C(C)(C)C)cc2)C1 (stereo not drawn),i,i,17.8,i
CC(=O)Nc1ccccc1/C=C/c1ccc2c(C)ccc(O)c2n1,i,i,17.1,i
Cc1nc(C(=O)NNC(=O)c2cccc(Cl)c2)c(C(F)(F)F)o1,i,i,i,i
CN(C)CCCn1c(-c2nonc2N)nc2cnccc21,i,nt,nt,nt
